# Screening data: PubChem, National Center for Advancing Translational Sciences (NCATS)
# Pf growth 48h: P. falciparum growth inhibition at 48 hours (one generation); P. falciparum luciferase growth in erythrocytes, 48 h; Potency, µM (titrated, usually from 28.7 µM), for inactives: top-dose activity change, negative = inhibition, usual class: inhibitors; actives 5.9% (n = 310,000); AID 504832; further: potency means the concentration at half of the fitted maximal effect; on the % scale 0 is the no-effect control and ±100 the full control effect
#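 In quantitative HTS format, infected erythrocytes bearing luciferase-reporter parasites were treated for a single generation at 37 C. Luminescence after adding detection reagent served as the growth measure.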
# CHX counter: counter-screen hit for Shiga toxin inhibitors, cycloheximide. cell reporter, cycloheximide protein synthesis inhibition counterscreen. max response, %. actives 12% (n = 300,000); in the data active means max response mostly above about 13%, no sharp cut-off; inactive means mostly below about 14%; further: read at 38.3 µM for the half of the compounds with a filed dose; 0% is about no effect
# Pf growth 96h: P. falciparum growth inhibition at 96 hours; P. falciparum luciferase reporter growth, 96 h; Potency, µM (titrated, usually from 28.7 µM), without a hit: at the top dose activity change, negative = inhibition, hits mostly inhibitors; actives 6.9% (n = 320,000); AID 504834; further: potency means the concentration at half of the fitted maximal effect; on the % scale 0 is the no-effect control and ±100 the full control effect
#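 P. falciparum expressing integrated firefly luciferase grown in erythrocytes (2% hematocrit, 0.05% parasitemia final) with compounds for 96 hours at 37 C, 5% CO2. Growth inhibition read as loss of luminescence after adding luciferase detection reagent.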
# AMA1 RON2 block: disrupts binding of P. falciparum AMA1 to RON2; AlphaScreen AMA1-biotinylated RON2 peptide binding; Potency, µM (doses to about 58.2 µM), without a hit: at the top dose activity change, negative = inhibition, actives largely listed as inhibitors; actives 0.2% (n = 360,000);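 further: potency means the concentration at half of the fitted maximal effect; 0% = vehicle wells and -100% = peptide control; nearly all actives have a fitted effect of over 45% in size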
#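 AMA1 (3D7) with his tag at 25 nM final met compounds first, then biotinylated RON2 peptide at 25 nM; detection used donor plus acceptor beads, 10 µg/mL apiece, read by AlphaScreen after 30 min at room temperature.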
# SARS PLP yeast: SARS-CoV PLP inhibition in yeast | S. cerevisiae expressing SARS-CoV PLpro, growth rescue | Potency, µM (top dose mostly 32.9 µM), for the others: at the highest dose activity, positive = growth rescue, most hits filed as activators | actives 0.19% (n = 330,000); calls by dose curve; further: potency means the concentration at half of the fitted maximal effect; 0% is about no effect; nearly all actives have a fitted effect of over 55% in size
# Shiga inhibitor: Shiga toxin inhibition; Vero cells, Shiga toxin protein synthesis inhibition reporter; inhibition, % at 38.7 µM; actives 9.2% (n = 290,000); AID 2315; in the data active means inhibition mostly above about 28%, no sharp cut-off; inactive means mostly below about 43%; further: 0% is about no effect
# * marks the source's active call; other numbers are inactive results; ? = inconclusive; . = no result shown. Only some compounds are listed: those with a hit (about 19% of all), similar ones and a draw of the others. Unless noted, the call rests on the fitted dose curve; in most records, active means well fitted curve in the direction sought with a large enough effect; inconclusive means small, poorly fitted or top-dose-only effect, or another doubt; inactive means no such curve, though single readings can be large; an effect the other way counts as inactive or inconclusive.
SMILES,Pf growth 48h,CHX counter,Pf growth 96h,AMA1 RON2 block,SARS PLP yeast,Shiga inhibitor
Cc1ccc(C)n1-n1cnc2sc(-c3ccccc3)cc2c1=O,?,14.3*,-4.2%,?,-18.9%,19.4
CCOC(=O)c1c(C)[nH]c(C(=O)COC(=O)CNC(=O)c2ccccc2Cl)c1C,110.6%,56.1*,162.1%,-18.8%,8.9%,108.9*
CC(C)Cc1cc(C(=O)Nc2c(F)cc(F)cc2Br)no1,?,21.0,?,15.1%,-5.9%,36.8*
O=S(=O)(NC1CCCCC1)c1ccc(Cl)s1,18.3%,5.5,.,0.9%,-13.5%,-10.6
CCN(CC)CCN1C(=O)c2oc3ccccc3c(=O)c2C1c1cccc(Br)c1 (stereo not drawn),?,-2.7,0.928µM*,14.1%,-11.4%,25.2
CC(C)Sc1nnc(NC(=O)c2ccco2)s1,126.6%,34.7*,183.8%,-7.7%,-2.8%,113.5*
COc1ccc2cc3[n+](cc2c1OC)CCc1cc2c(cc1-3)OCO2,0.233µM*,-3.1,0.147µM*,21.2%,-4.0%,-13.5
CC(C)c1ccc(NC(=O)CCN2C(=O)[C@@H]3Cc4ccccc4CN3C2=O)cc1,?,-2.4,?,7.1%,2.0%,7.6
Cc1ccc(NC(=O)COc2ccc(C3SCCS3)cc2)cc1,8.2%,17.0,21.9%,-9.2%,3.3%,15.7
O=C(CSc1nc(=O)n2ccccc2n1)NC1CCCCC1,20.9%,.,47.1%,-7.6%,-5.9%,.
CSc1ncccc1C(=O)OCc1ccccc1,25.8%,31.3*,5.4%,42.2%,0.4%,87.0*
COc1ccccc1CNC(=O)c1cc2c(C)nn(Cc3ccc(F)cc3)c2s1,?,1.0,11.7µM*,-3.7%,-14.1%,-8.1
Cc1cccc(CN2C(=O)N/C(=C/c3cc(C)n(-c4ccccn4)c3C)C2=O)c1,13.1µM*,19.4,.,-0.7%,-1.1%,-7.4
CCCn1c(=O)[nH]c(=O)c2c1nc(-c1cc([N+](=O)[O-])ccc1Cl)n2CCOC,?,-0.2,?,-2.4%,2.1%,-16.0
CN(Cc1ccc2c(c1)CCCN2C)C(=O)[C@H]1O[C@@H](n2cnc3c(N)ncnc32)[C@H](O)[C@@H]1O,.,.,.,-11.8%,.,.
CNC(=O)c1c(NC(=O)c2ccco2)sc2c1CCCC2,20.0%,28.7*,14.6%,4.1%,-17.1%,31.9
O=C(COC(=O)c1ccc(Cl)nc1)c1ccc2c(c1)OCCO2,37.3%,44.2*,38.4%,0.0%,-5.6%,100.0*
CCCCC/C=C\C/C=C\C/C=C\C/C=C\CCCC(=O)NCCO,.,4.9,.,.,.,-1.8
N=C1/C(=C\c2ccc(OC(=O)c3ccco3)cc2)C(=O)N=C2SC(N3CCCCC3)=NN12,-6.5%,0.5,11.7%,110.4%,2.8%,30.3
CCOC(=O)c1ccc(N2C(=O)C(CC(N)=O)N(CCc3ccc(OC)c(OC)c3)C2=S)cc1 (stereo not drawn),14.7µM*,-1.7,59.6%,0.1%,-3.0%,-4.7
CCNC(=O)CC1C(=O)N(c2ccc(F)cc2)C(=S)N1CCc1ccncc1 (stereo not drawn),13.1µM*,12.9,?,31.6µM*,-5.8%,-11.2
O=C(Nc1ccc(C(=O)O)cc1)Nc1ccc(F)cc1F,33.9%,-3.3,3.7%,-5.8%,2.0%,-4.5
CCOC(=O)NC(N(O)c1cccc(Cl)c1)C(Cl)(Cl)Cl (stereo not drawn),4.2%,20.4*,-2.2%,-22.1%,-1.3%,20.5
CC(=O)Nc1nc2c(ncn2COCCOC(C)=O)c(=O)[nH]1,3.9%,-3.2,13.1µM*,.,0.5%,-4.8
CCOC(=O)c1c(N=CN(C)C)c2cc([N+](=O)[O-])cnc2n1C,10.0%,1.4,14.2%,-4.9%,0.3%,-14.9
SMILES,Pf growth 48h,CHX counter,Pf growth 96h,AMA1 RON2 block,SARS PLP yeast,Shiga inhibitor
CSc1ccc(Cn2c(C)c(C(=O)NCc3ccc4c(c3)OCO4)sc2=O)cc1,.,.,.,-11.3%,.,.
O=[As]O[As]=O (stereo not drawn),1.9µM*,.,1.9µM*,.,.,.
C[C@@H](C(=O)CC(=O)OC(C)(C)C)[C@@H](O)c1ccccc1,0.0%,1.5,-15.4%,-3.1%,-1.6%,9.8
COc1ccc(C(=O)C[n+]2ccc3c(c2)nnn3-c2ccccc2)cc1,?,3.2,272.0%,-4.5%,0.9%,-6.1
CC[n+]1c(SC)ccc2cc(OC)ccc21,0.738µM*,-1.8,-2.2%,-15.4%,1.8%,-9.0
Nc1cccc2c1C(=O)N(C(=O)/C=C/c1ccc(F)cc1)C2=O,53.8%,37.3*,42.7%,14.0%,-0.5%,76.2*
C=C(C)[C@H]1Cc2c(ccc3c2O[C@@H]2COc4cc(OC)c(OC)cc4[C@@H]2C3=O)O1,?,.,6.75µM*,.,.,.
O=C(Nc1ccc(F)cc1)C(c1ccnc2ccccc12)N1CCN(C(=O)c2ccco2)CC1 (stereo not drawn),.,.,.,-6.1%,.,.
O=C(c1ccccc1C(=O)N(c1ccccc1)c1ccccc1)N1CCCCC1,-3.8%,-4.0,?,10.8%,-5.4%,-5.1
Cc1ccc(C(=O)N(C)c2ccc(OCC(=O)N3c4ccc(C)cc4C4CN(C)CCC43)cc2)cc1 (stereo not drawn),?,36.7*,?,4.6%,-0.9%,50.9
O=C(Nc1cccc(Cl)c1)Nc1cccc(Cl)c1,3.7µM*,19.6*,-16.9%,2.7%,-10.2%,68.5*
Cn1ccnc1C(=O)C1CCCN(Cc2cn[nH]c2-c2ccc(-c3ccccc3)cc2)C1 (stereo not drawn),?,1.3,13.0%,-11.1%,-0.2%,13.6
CCC(COC(=O)NC)NC(=O)Oc1ccccc1 (stereo not drawn),56.9%,-4.4,4.65µM*,1.1%,-2.1%,-17.1
CCN(CC)S(=O)(=O)c1cc(NC(=O)c2n[nH]c(=O)c3ccccc23)ccc1C,-7.5%,21.1*,?,-1.4%,0.8%,37.1
CCOC(=O)c1c(-c2ccc(C)s2)csc1NC(=O)c1cccs1,.,-4.4,36.3%,-0.7%,1.3%,5.9
CS(=O)(=O)c1cccc(C(=O)OCC(=O)c2ccc3c(c2)OCCO3)c1,5.9%,.,-3.7%,16.8%,-2.7%,.
CCOc1ccc(OCC)c(NC(=O)CN2CCN(c3ccc(C)cc3C)CC2)c1,8.28µM*,-2.6,-7.9%,-6.1%,-36.5%,-5.9
COc1cc2c(cc1O)CC1c3c(cc(O)c(OC)c3-2)CCN1C (stereo not drawn),?,-0.7,-22.6%,-29.5%,-2.0%,-16.5
CC(NC(=S)NCc1ccccc1)C12CC3CC(CC(C3)C1)C2 (stereo not drawn),?,-2.2,4.7%,-1.8%,0.6%,13.7
C/C(=N\NC(=O)c1cc(O)cc(O)c1)c1ccc(NC(=O)Cc2ccccc2)cc1,36.6%,21.7*,-12.0%,-1.5%,?,70.2*
